ELG1 genotoxic: inducers of genotoxicity in HEK293T ELG1-luciferase cells; HEK293T ELG1-luciferase reporter, luminescence, 16 h; AID 504466; Potency, µM (top dose mostly 46 µM), without a hit: at the highest dose activity change, positive = activation, actives largely listed as activators; 1.3% of 330,000 active; further: % of control where 0% means no effect; nearly all actives have a fitted effect of over 60% in size
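Cells (2,000/well) expressing the ELG1-luciferase fusion are dosed by pin tool and kept 16 hr at 37 °C, 5% CO2. Signal comes from ONE-Glo luciferase reagent after 30 min at room temperature.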
ELG1 repair inh: ELG1-dependent DNA repair inhibition; 2.3% of 330,000 active; Potency, µM (top dose mostly 46.1 µM), for inactives: at the highest dose activity change, negative = inhibition, actives largely listed as inhibitors; HEK293T ELG1-luciferase reporter, luminescence, 16 h; DNA damage induced by 5-fluorouridine; further: on the % scale 0 is the no-effect control and ±100 the full control effect; nearly all actives have a fitted effect of over 55% in size
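Reporter activity after DNA damage by 5-fluorouridine is monitored. Compound-treated cells incubate 16 hr at 37 °C, then ONE-Glo is added for 30 min before luminescence reading.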
SMN2 splice up: increases expression of the SMN2 splice variant. HEK293 SMN2-luciferase splicing reporter, luminescence, 30-36 h. Potency, µM (doses to about 46.1 µM), for inactives: top-dose activity change, positive = activation, actives largely listed as activators. 2.8% of 210,000 active; further: % of control where 0% means no effect; nearly all actives have a fitted effect of over 55% in size
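qHTS luciferase splicing reporter: luminescence rises when SMN2 exon 7 is included in transfected HEK293 cells. Compound exposure lasted 30-36 h at 37C, with 4.5 mM final sodium butyrate as control, followed by a ONE-Glo read.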
FLuc modulator: counter-screen for miR-21 project: firefly luciferase inhibitors or activators | P08659 | purified FLuc, Km substrates, luminescence inhibition | Potency, µM (titrated, usually from 57.5 µM), for inactives: top-dose activity change, negative = inhibition, most hits filed as inhibitors | 6.9% of 360,000 active;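 further: plate controls were vehicle for no effect and reference inhibitor for full effect; nearly all actives have a fitted effect of over 55% in size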
Target sequence (P08659 whole entry, looked up): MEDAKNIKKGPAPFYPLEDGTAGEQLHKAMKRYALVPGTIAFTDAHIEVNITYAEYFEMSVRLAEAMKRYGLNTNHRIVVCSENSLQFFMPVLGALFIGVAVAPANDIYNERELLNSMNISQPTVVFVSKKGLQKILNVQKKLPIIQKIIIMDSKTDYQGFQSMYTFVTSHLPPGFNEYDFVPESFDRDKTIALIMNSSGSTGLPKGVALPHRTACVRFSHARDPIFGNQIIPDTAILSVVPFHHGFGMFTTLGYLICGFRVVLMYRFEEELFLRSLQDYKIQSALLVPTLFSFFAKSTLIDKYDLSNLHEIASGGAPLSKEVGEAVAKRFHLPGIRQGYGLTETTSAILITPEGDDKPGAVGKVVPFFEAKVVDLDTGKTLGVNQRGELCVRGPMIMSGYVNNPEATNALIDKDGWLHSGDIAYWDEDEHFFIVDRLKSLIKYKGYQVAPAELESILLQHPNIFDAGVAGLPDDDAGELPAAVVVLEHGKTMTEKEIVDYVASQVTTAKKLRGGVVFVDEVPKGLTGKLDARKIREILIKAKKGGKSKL
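Biochemical qHTS of compounds, final roughly 60 µM downward over six points, against 10 nM purified firefly luciferase using Km concentrations of substrates (10 uM D-luciferin, 10 uM ATP) in Tris acetate pH 7.5 buffer; luminescence output.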
Rab9 prom act: activators of Rab9 promoter; Huh7 Rab9 promoter-luciferase reporter, luminescence, 24 h; Potency, µM (doses to about 9.22 µM), for the others: at the highest dose activation, negative = inhibition, actives largely listed as activators; 2.8% of 320,000 active; AID 485297; further: % of control where 0% means no effect; nearly all actives have a fitted effect of over 60% in size
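Using Huh7 cells stably transfected with Rab9 promoter–luciferase, compounds were incubated 24 h at 37 °C, 5% CO2; luciferase luminescence was read 10 min after reagent addition.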
NPC1 prom act: activates the NPC1 promoter. AID 485313. 2.4% of 320,000 active. Huh7 NPC1 promoter luciferase reporter, 24 h. Potency, µM (series often up to 9.22 µM), inactives show at the highest dose activation, hits mostly activators; further: % of control where 0% means no effect; nearly all actives have a fitted effect of over 60% in size
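Huh7 cells stably carrying NPC1 promoter–luciferase, plated in Opti-MEM with 10% FBS for 2 h, were exposed to compound in DMSO for 24 h at 37 °C; luciferase reagent was added for 10 min and luminescence read.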
Numbers without * were called inactive; ? = inconclusive; nt = no result shown; [ ] = dose if it differs, or a comment. In the library only some 9.2% were active in any assay of this set; here they are far more common. The call rests on the fitted dose curve; in most records, active means well fitted curve in the direction sought with a large enough effect; inconclusive means small, poorly fitted or top-dose-only effect, or another doubt; inactive means no such curve, though single readings can be large; an effect the other way counts as inactive or inconclusive. Potency means the concentration at half of the fitted maximal effect.

SMILES	ELG1 genotoxic	ELG1 repair inh	SMN2 splice up	FLuc modulator	Rab9 prom act	NPC1 prom act
Cc1ccc(NC(=O)Nc2nc3ccccc3s2)cc1NC(=O)Nc1nc2ccccc2s1	-6%	8%	nt	?	1%	15%
O=C(N/N=C/c1cccnc1)c1ccc([N+](=O)[O-])cc1Cl	-2%	13%	nt	?	-3%	-1%
Cc1cc(C(=O)COc2cccnc2[N+](=O)[O-])c(C)n1-c1ccccc1F	5%	?	nt	6µM*	12%	23%
COc1ccc(-c2nnn(CC(=O)N3CCN(c4ccccc4OC)CC3)n2)cc1OC	-5%	?	nt	5%	-14%	-5%
CN(C)c1ccc(/C=N/NC(=O)c2cnc3ccccc3c2)cc1	8%	13%	nt	?	2%	12%
CC(C)(C)C(=O)Nc1ccc(C(=O)Nc2cccnc2)cc1	21µM*	?	?	21µM*	4µM*	?
CCOc1ccc(NC(=O)Nc2ccc(NC(C)=O)cc2)cc1	12%	22%	-15%	-2%	0%	0%
FC(F)(F)c1ccccc1-n1c(-c2cnccn2)n[nH]c1=S	?	?	nt	17µM*	11%	11%
COc1ccccc1NC(=O)c1ccc(CSc2ncccn2)cc1	5%	17%	nt	17µM*	-1%	-1%
COc1cc(N)c(Cl)cc1C(=O)OCC(=O)N1CCc2ccccc21	1%	12%	nt	2%	-5%	2%
N/C(=N\OC(=O)CCC1CCCC1)c1cccnc1	6%	?	15%	13µM*	0%	-1%
Cc1nn(Cc2ccccc2Cl)c(C)c1NC(=O)c1noc2c1CCCCC2	2%	-13%	-27%	?	-4%	6%
COc1ccc(CCNC(=O)C2=C(C)C(=O)OC23CCCCC3)c(OC)c1OC	nt	nt	-3%	2%	nt	nt
CCOC(=O)COc1ccc(/C=C2/C(=O)NN(c3ccc(F)cc3)C2=O)cc1OC	8%	56%	nt	?	0%	-3%
O=C(CSc1nnc(-c2ccc(F)cc2)o1)NC1CCCC1	0%	9%	nt	5%	3%	-8%
O=C1/C(=C\c2ccccc2)SC(=S)N1CCC(=O)N1CCCCC1CCO (centres undefined)	-5%	-3%	nt	17µM*	0%	-8%
CCC(=O)Nc1cccc(C2=NN(c3ccccc3)C(c3ccc(OC)cc3)C2)c1 (centres undefined)	-3%	?	nt	-13%	-6%	2%
CN(c1ccccc1)S(=O)(=O)c1ccc(C(=O)NNC(=O)c2ccccc2F)cc1	2%	19%	nt	2%	-3%	-2%
Oc1cccc(N2Cc3ccccc3C2)c1	11%	?	nt	?	-1%[1.84 µM]	-1%
CCn1c(CNC(=O)c2cc(OC)c(OC)c(OC)c2)cc2ccccc21	8%	-18%	nt	-2%	-12%	-4%
CC(/C=N/NC(=O)CSc1n[nH]c(=O)[nH]c1=O)=C\c1ccccc1	-2%	0%	nt	15µM*	9%	-3%
COC(=O)[C@@]1(Cc2ccc(OC)cc2)[C@@H]2C(=CC(=O)[C@H]2CC(=O)C(=O)N2CCCC2)CN1C(=O)c1ccccc1	-15%	15µM*	-9%	2%	-1%	6%
O=C(COC(=O)/C=C/c1ccccc1[N+](=O)[O-])Nc1ccc(S(=O)(=O)N2CCOCC2)cc1	1%	10%	nt	nt	nt	nt
O=C(CSc1ccc(Cl)cc1)NCc1ccco1	1%	?	nt	-11%	-2%	2%
CSc1nc2ccc(NC(=O)c3cc4ccccc4o3)cc2s1	?	?	nt	1.1µM*	2.5µM*	1.6µM*
SMILES	ELG1 genotoxic	ELG1 repair inh	SMN2 splice up	FLuc modulator	Rab9 prom act	NPC1 prom act
CCCCSCCCNC(=O)CN1C(=O)c2cccnc2Oc2ccc(Cl)cc21	nt	nt	nt	-17%	nt	nt
COc1ccc(Nc2nc(OC)nc(N3CCOCC3)n2)cc1	7%	13%	nt	-3%	-2%	-12%
O=C(CC1CCCC1)Nc1ccc2c(c1)CCC2	?	?	?	13µM*	3.5µM*	2.5µM*
COc1ccc(-c2nc3cccc(C)n3c2NCc2ccco2)cc1OC	-12%	?	21%	9.5µM*	4%	6%
O=C(Nc1cccc(Cl)c1)c1ccc(OC(=S)N2CCOCC2)cc1	?	?	-3%	2.7µM*	?	?
Cc1ccc(-c2cc(C(=O)Nc3cccnc3)c3ccccc3n2)o1	0%	?	3%	6µM*	16%	0%
COc1cccc(Cn2cccc(NC(=O)NCc3ccccc3)c2=O)c1	0%	5%	nt	21µM*	0%	0%
CCOc1ccc(NC(=O)c2ccc3c(SCC(=O)O)c4c(nc3c2)CCC4)cc1	nt	nt	-65%	24µM*	nt	nt
COc1cccc2c1CCC1CC(=O)CC[C@@]21C (some centres undefined)	nt	nt	-8%	nt	nt	nt
CSc1nsc(SC)c1C(=O)N1CCN(S(=O)(=O)c2ccc(C)cc2)C1C(C)C (centres undefined)	-9%	18µM*	-11%	-2%	1%	0%
COc1ccc(/C=C2\C(=O)c3ccccc3OC2c2ccccc2)cc1 (centres undefined)	4%	23µM*	nt	-17%	-21%	-30%
CCOC(=O)N1CCc2c(sc3c2c(=O)n(-c2ccc(Cl)cc2)c(=O)n3Cc2cccc(OC)c2)C1	nt	nt	-1%	-4%	nt	nt
Cc1ccc(C)c(COC(=O)CCN=C2NS(=O)(=O)c3ccccc32)c1	3%	-1%	nt	-2%	2%	-1%
O=C(NC1CC1)c1ccc2c(Cl)c3c(nc2c1)CCCC3	0%	-14%	-19%	13µM*	-5%	0%
COc1ccccc1C1=NOC(C(=O)N2CCN(C(=O)c3ccco3)CC2)C1 (centres undefined)	2%	0%	nt	2%	-1%	1%
CCc1ccc(C(=O)OCC(=O)c2c(N)n(CC(C)C)c(=O)n(C)c2=O)cc1	-5%	8.2µM*	-43%	-10%	-12%	-11%

Screening data deposited in PubChem by National Center for Advancing Translational Sciences (NCATS).
